A selection: hits, their analogues and other compounds. The true share with any hit is near 1.5%.
Vc quorum ag: inducers of Vibrio cholerae quorum light production without autoinducers, primary screen, BH1578 luxS cqsA deficient, single point; activation, % at 18.7 µM; V. cholerae BH1578 lux reporter, luminescence, 6 h; 350,000 tested, 0.16% active; in the data active = activation mostly above about 9.7%, no sharp cut-off
CCHF vOTU inh: CCHFV vOTU protease inhibitors, primary screen, biochemical, Pep-AMC substrate, fluorescence; Crimean-Congo hemorrhagic fever virus L polyprotein viral ovarian tumor (vOTU) protease …; inhibition, % at 11.5 µM; 370,000 tested, 0.55% active; in the data active = inhibition above about 30%; also: 0% = vehicle wells with enzyme and 100% = no enzyme wells
PriA SSB inh: inhibitors of Klebsiella pneumoniae PriA binding to SSB C-terminal tail, primary screen, biochemical, AlphaScreen. AlphaScreen SSBct-PriA binding, biotinylated peptide. inhibition, % at 33 µM. 430,000 tested, 0.6% active; in the data active = inhibition mostly above about 37%, no sharp cut-off; inactive = mostly below about 20%;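 also: plate controls were negative control peptide for no effect and reference peptide for full effect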
VHR inh abs: VHR1 phosphatase inhibitors, primary screen, biochemical, absorbance, uHTS; Dual specificity protein phosphatase 3 (Homo sapiens), P51452; recombinant VHR phosphatase, pNPP absorbance; 290,000 tested, 0.52% active; inhibition, % at 13.3 µM; AID 1654, 2009; in the data active = inhibition above about 50%
TcdB GH inh: TcdB glycohydrolase inhibitors, primary screen, biochemical, single point, plate reader | TcdB glycohydrolase enzymatic assay | inhibition, % at 9.99 µM | 350,000 tested, 0.24% active; in the data active = inhibition above about 10%
Target sequence (P18177 whole entry, looked up): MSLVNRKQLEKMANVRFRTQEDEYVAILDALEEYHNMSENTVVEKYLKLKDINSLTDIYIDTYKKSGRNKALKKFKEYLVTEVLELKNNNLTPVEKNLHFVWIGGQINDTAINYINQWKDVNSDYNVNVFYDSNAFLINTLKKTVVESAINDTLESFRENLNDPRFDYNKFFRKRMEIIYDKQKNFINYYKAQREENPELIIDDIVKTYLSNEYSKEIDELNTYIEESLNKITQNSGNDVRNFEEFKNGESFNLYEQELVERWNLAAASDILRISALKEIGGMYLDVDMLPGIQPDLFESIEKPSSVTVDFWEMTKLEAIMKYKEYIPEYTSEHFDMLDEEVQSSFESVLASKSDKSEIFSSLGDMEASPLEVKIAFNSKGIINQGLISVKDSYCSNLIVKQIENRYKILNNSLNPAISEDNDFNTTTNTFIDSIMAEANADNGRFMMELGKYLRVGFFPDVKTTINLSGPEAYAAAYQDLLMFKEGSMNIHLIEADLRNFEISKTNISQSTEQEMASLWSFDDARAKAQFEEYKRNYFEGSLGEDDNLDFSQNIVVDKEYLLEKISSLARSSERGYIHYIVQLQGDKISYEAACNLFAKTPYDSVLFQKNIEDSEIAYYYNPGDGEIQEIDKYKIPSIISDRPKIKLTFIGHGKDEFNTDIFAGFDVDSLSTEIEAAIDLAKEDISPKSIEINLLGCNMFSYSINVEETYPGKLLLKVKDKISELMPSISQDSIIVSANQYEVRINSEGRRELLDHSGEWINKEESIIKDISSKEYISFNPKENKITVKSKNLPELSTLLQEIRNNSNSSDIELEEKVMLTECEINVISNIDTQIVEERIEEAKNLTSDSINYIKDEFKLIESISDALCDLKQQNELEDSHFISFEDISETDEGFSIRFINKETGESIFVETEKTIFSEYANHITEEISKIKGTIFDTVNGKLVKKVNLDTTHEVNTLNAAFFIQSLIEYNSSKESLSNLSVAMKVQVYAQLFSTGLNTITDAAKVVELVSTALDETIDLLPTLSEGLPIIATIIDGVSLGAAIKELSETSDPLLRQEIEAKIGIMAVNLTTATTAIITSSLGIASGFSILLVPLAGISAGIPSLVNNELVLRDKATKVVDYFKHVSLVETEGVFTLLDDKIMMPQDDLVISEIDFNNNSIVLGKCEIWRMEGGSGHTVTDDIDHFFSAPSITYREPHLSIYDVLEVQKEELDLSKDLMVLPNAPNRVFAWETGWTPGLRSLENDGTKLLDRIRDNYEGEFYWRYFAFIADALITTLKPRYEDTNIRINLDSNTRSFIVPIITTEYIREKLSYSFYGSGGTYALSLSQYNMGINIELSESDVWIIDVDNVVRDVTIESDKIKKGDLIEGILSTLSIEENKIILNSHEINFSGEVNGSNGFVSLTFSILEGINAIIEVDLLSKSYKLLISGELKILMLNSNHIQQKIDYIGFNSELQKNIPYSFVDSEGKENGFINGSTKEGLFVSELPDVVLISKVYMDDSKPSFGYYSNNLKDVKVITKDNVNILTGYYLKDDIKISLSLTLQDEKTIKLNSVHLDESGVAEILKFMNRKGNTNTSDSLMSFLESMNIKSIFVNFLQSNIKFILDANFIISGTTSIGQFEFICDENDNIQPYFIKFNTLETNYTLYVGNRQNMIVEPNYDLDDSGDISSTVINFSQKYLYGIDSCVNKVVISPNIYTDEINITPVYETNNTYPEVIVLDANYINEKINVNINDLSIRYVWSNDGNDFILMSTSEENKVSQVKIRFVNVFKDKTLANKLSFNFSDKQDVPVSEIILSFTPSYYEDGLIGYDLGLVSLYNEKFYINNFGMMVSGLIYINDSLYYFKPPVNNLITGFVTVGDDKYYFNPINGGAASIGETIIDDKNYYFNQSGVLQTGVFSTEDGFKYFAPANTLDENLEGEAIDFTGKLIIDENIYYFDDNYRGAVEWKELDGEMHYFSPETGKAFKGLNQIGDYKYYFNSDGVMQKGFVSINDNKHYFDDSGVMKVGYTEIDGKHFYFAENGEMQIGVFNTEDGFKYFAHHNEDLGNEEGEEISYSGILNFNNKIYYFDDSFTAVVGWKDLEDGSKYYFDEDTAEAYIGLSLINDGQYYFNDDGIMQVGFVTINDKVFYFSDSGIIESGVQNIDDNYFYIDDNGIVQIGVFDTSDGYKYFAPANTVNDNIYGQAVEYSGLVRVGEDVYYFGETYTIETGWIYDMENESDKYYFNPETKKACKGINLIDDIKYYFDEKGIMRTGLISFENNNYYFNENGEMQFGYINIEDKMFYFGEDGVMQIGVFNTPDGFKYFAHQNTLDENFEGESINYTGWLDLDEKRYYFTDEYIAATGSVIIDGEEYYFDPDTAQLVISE
PrPC surface inh: inhibitors of human cell surface prion protein PrPC, primary screen, cell-based, TR-FRET | Major prion protein (Homo sapiens), P04156 | TR-FRET read-out | inhibition, % at 13.8 µM | 370,000 tested, 0.43% active; in the data active = inhibition above about 24%; also: 0% = median of the test wells and 100% = reference compound wells
An asterisk follows results filed as active.

What do the screens show for `O=C(CNCc1ccccn1)Nc1cc(S(=O)(=O)N2CCCCC2)ccc1Cl`?
Vc quorum ag: 0; CCHF vOTU inh: 7; PriA SSB inh: 41*; VHR inh abs: -3; TcdB GH inh: 1; PrPC surface inh: 1

What do the screens show for `O=C(CSc1nc2scc(-c3ccc(F)cc3)c2c(=O)n1-c1ccccc1)Nc1nc(-c2ccccc2)ns1`?
PriA SSB inh: -4

Results for O=C(C[C@H]1CC[C@@H]2[C@H](COC[C@@H](O)CN2C(=O)c2ccccn2)O1)NC1CCC1 ?
TcdB GH inh: 15*

How did CCOC(=O)/C(=N\Nc1cccc(Cl)c1)Sc1nnc(-c2ccc(OC)cc2)n1C do in these assays?
Vc quorum ag: 0; CCHF vOTU inh: 10; VHR inh abs: -7; PrPC surface inh: -5

Results for Cc1noc(-c2ccc(NC(=O)NCc3cccs3)cc2)n1 ?
PriA SSB inh: -18

Results for O=C(NCCn1ccnc1-c1ncccn1)C1(c2ccccc2)CCOCC1 ?
PriA SSB inh: 40*

What do the screens show for `c1ccc2c(c1)oc1c(NCCCn3ccnc3)ncnc12`?
Vc quorum ag: inactive; CCHF vOTU inh: 2; PriA SSB inh: -12; VHR inh abs: 55*; PrPC surface inh: -6

Results for COc1ccc(-c2ccc3c(c2)[C@H]2[C@H](CCN2C(=O)C2CC2)[C@@H](CO)N3C)cc1 ?
TcdB GH inh: 15*

Results for O=C(Sc1cccc2cccnc12)c1ccc(F)cc1 ?
CCHF vOTU inh: 0; VHR inh abs: 14; TcdB GH inh: 2; PrPC surface inh: 28*

What do the screens show for `CN(C)S(=O)(=O)NCCn1nc(C2CC2)n(-c2ccccc2)c1=O`?
PriA SSB inh: -9

Results for OCc1cc(-c2ccc(F)cc2)on1 ?
PriA SSB inh: -12

How did CC(C)CCOc1cccc(OCC(=O)OCCOc2ccc([N+](=O)[O-])cc2)c1 do in these assays?
PriA SSB inh: -10

How did CCCN1CCCc2cc(CCNC(=O)c3cc(Cl)ccc3OC)ccc21 do in these assays?
PriA SSB inh: 66*

What do the screens show for `COc1ccc(-c2cc3c(SCC(=O)NCc4ccc(Cl)cc4)nccn3n2)cc1`?
PriA SSB inh: -5

What do the screens show for `O=C(c1ccccc1)c1coc2ccc(O)c(Cl)c12`?
Vc quorum ag: inactive; CCHF vOTU inh: 2; PriA SSB inh: -1; VHR inh abs: 0; TcdB GH inh: 12*; PrPC surface inh: 1

Results for COc1ccccc1OC(C)C(=O)Nc1ccc2c(c1)OCCO2 (stereo not drawn) ?
Vc quorum ag: 0; CCHF vOTU inh: -9; PriA SSB inh: -22; VHR inh abs: 56*; TcdB GH inh: 0; PrPC surface inh: -6

Results for CCN(CC)S(=O)(=O)c1ccc(Cl)c(C(=O)Nc2ccc(Cl)cc2[N+](=O)[O-])c1 ?
Vc quorum ag: 0; CCHF vOTU inh: 3; PriA SSB inh: 43*; VHR inh abs: -1; TcdB GH inh: 0; PrPC surface inh: 11

What do the screens show for `C=C(C)COc1ccc2oc(=O)cc(-c3cc4ccccc4o3)c2c1`?
PriA SSB inh: -11

Results for O=C(c1ccc(Cn2ccnc2)cc1)N1CCCC[C@H](c2ccc(F)cc2)C1 ?
PriA SSB inh: 32*

How did Cc1ccc(NC2=C(Cl)C(=O)c3ccccc3C2=O)cc1 do in these assays?
Vc quorum ag: -2; CCHF vOTU inh: -5; PriA SSB inh: 11; VHR inh abs: -9; TcdB GH inh: 1; PrPC surface inh: -6

Screens as filed in PubChem BioAssay.
